Only some compounds are listed: those with a hit (about 21% of all), similar ones and a draw of the others.
RORgamma inh – blocks mouse ROR gamma transcriptional activity | 310,000 compounds, 5.4% hits | Potency, µM (titrated, usually from 53.6 µM), usual class: inhibitors | P51450 | AID 2551 | Drosophila S2 Gal4-RORgamma UAS-luciferase reporter, 20 h; further: nearly all actives have a fitted effect of over 60% in size
Target sequence (P51450 whole entry, looked up, the tested form may be a part): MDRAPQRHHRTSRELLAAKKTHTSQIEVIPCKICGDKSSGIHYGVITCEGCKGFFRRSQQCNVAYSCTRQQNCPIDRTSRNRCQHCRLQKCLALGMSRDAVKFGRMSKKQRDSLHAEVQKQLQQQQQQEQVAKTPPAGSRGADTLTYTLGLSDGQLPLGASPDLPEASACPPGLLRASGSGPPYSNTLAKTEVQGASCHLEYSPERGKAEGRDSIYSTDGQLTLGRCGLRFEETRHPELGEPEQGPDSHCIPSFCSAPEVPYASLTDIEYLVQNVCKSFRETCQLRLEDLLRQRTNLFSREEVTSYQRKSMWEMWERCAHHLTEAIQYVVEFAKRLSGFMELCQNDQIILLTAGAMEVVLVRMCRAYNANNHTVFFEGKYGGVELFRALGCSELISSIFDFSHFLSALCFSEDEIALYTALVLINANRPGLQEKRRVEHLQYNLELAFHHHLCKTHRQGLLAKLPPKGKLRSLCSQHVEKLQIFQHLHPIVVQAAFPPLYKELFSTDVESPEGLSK
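In this cell-based reporter format, copper sulfate (700 uM final) drives Gal4–ROR gamma fusion expression from a metallothionein promoter in Drosophila Schneider cells; compounds preincubated 1 hr, reporter read after 20 hr at ambient temperature.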
ELG1 DNA repair – ELG1-dependent DNA repair inhibition | HEK293T ELG1-luciferase reporter, luminescence, 16 h; DNA damage induced by 5-fluorouridine | Potency, µM (titrated, usually from 46.1 µM), most hits filed as inhibitors | 330,000 compounds, 2.3% hits | AID 504467; further: nearly all actives have a fitted effect of over 55% in size
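DMSO vehicle served as the neutral condition. Each well held 2,000 cells given 5-fluorouridine plus compound; after 16 hr at 37 °C/5% CO2, ONE-Glo was added and luciferase measured 30 min later.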
DT40 TDP1 no CPT – qHTS for Inhibitors of human tyrosyl-DNA phosphodiesterase 1 (TDP1): qHTS in cells in absence of CPT; DT40 Tdp1-/- hTDP1 cells, no CPT, ATP luminescence, 48 h; Potency, µM (series often up to 46.2 µM), usual class: inhibitors; 420,000 compounds, 15% hits; further: nearly all actives have a fitted effect of over 55% in size
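Readout: luminescence from CellTiter-Glo after 30 min in the dark at RT. Cells: DT40 Tdp1-/- with stable hTDP1, 400/well. Exposure: compounds alone, ≥48 hr, 37 °C.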
DT40 TDP1 CPT – growth inhibition of DT40 Tdp1-/-;hTDP1 cells with camptothecin (screen for TDP1 inhibitors); chicken DT40 Tdp1-/-;hTDP1 cells + 20 nM CPT, ATP luminescence, 48 h; Potency, µM (titrated, usually from 46.2 µM), most hits filed as inhibitors; 420,000 compounds, 12% hits; AID 686979; further: nearly all actives have a fitted effect of over 55% in size
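Chicken DT40 Tdp1-/- cells stably complemented with human TDP1 were seeded at 400 cells/well in medium containing 20 nM camptothecin, exposed to pin-transferred compounds, and grown at 37 °C for at least 48 hr. Viability was read as ATP luminescence.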
IL-1B inflam inh – blocks inflammasome-driven IL-1 beta release; activity change, % at 57.5 µM; 360,000 compounds, 4.7% hits; THP-1 LPS/ATP IL-1B secretion, AlphaLISA, 16 h; active compounds read low; AID 743279; in the data active means activity change below about -50%; inconclusive means mostly about -30% to -49%
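THP-1 cells pretreated 1 hr with compounds (up to 57.5 uM final), then stimulated with LPS (250 ng/mL final) plus ATP (1.25 mM final); secreted IL-1B measured by AlphaLISA after 16 hr, decreased signal indicating inhibition.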
Gal4-VP16 FLuc – Gal4-VP16 reporter inhibition counter-screen. 310,000 compounds, 3.5% hits. Drosophila S2 Gal4-VP16 UAS-luciferase, luminescence, 20 h. AID 2546. Potency, µM (doses to about 53.6 µM), actives largely listed as inhibitors;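 further: Gal4-VP16 expression switched on by copper sulfate through the metallothionein promoter; nearly all actives have a fitted effect of over 50% in size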
Numbers stand for hits; . = inactive; ? = inconclusive; / = no result given; [ ] = dose if it differs, or a comment. Unless noted, the call rests on the fitted dose curve; in most records, active means well fitted curve in the direction sought with a large enough effect; inconclusive means small, poorly fitted or top-dose-only effect, or another doubt; inactive means no such curve, though single readings can be large; an effect the other way counts as inactive or inconclusive.

SMILES	RORgamma inh	ELG1 DNA repair	DT40 TDP1 no CPT	DT40 TDP1 CPT	IL-1B inflam inh	Gal4-VP16 FLuc
C=CC[C@H](CC(=O)OC(C)(C)C)C(=O)OC[C@@H]1CCCN1C(=O)[C@@H](CC=C)CC(=O)N[C@H](CO)Cc1ccccc1	/	?	?	16.4µM	.	/
CCC(=O)Nc1ccc(-n2nnnc2SCC(=O)NNC(=O)c2ccco2)cc1	.	.	.	.	.	.
O=C(c1nc2ccc(Cl)cn2c1CNCC[C@@H]1C[C@@H]2C=C[C@H]1C2)N1CCCCCCC1	.	?	?	?	-72	.
CCOC(=O)c1ccc(Oc2nc(N(C)C)nc(N(C)C)n2)cc1	.	.	?	.	.	.
COc1ccc(N2CCN(C(=O)CCN3C(=S)NC(C)(C)CC3C)CC2)cc1 (stereo unspecified)	11.2µM	.	.	.	.	.
CN(Cc1ccc(-n2cccn2)cc1)C(=O)c1cnn2c1NC(c1ccco1)CC2C(F)(F)F (stereo unspecified)	.	10µM	16µM	23µM	-54	.
Cc1cc(NCCCO)n2c(nc3ccccc32)c1C#N	.	.	.	.	.	.
CC(=O)Nc1sc(C)c(C)c1C(=O)OCC(=O)N(CC(C)C)c1c(N)n(Cc2ccccc2)c(=O)[nH]c1=O	/	?	5.8µM	23.1µM	.	/
CCCc1nc2oc3c(NCCN(C)C)ncnc3c2c2c1CCCC2	.	.	16µM	18µM	.	.
O=C(NCC1COc2ccccc2O1)c1cc(S(=O)(=O)N2CCOCC2)c(Cl)cc1Cl (stereo unspecified)	/	18.3µM	.	?	.	/
CCOc1ccc(CCN2C(=O)C(=O)N([C@@H](CC(C)C)CN3CCC[C@H]3CN3C(=O)C(=O)NC[C@@H]3CC(C)C)C[C@@H]2Cc2ccccc2)cc1	/	/	?	?	-92	/
Cc1cccc(C2Nc3ccccc3C(=O)N2CCc2ccccc2)n1 (stereo unspecified)	.	.	?	?	.	.
COc1ccc(Cl)cc1C(=O)Nc1ccc2nc3n(c(=O)c2c1)CCCC3	.	.	18µM	15µM	.	.
Cn1nc(C(=O)Nc2cccnc2)c2ccccc2c1=O	.	?	?	?	.	.
CCN(CC(=O)NCc1cccs1)C(=O)COc1cccc(C(F)(F)F)c1	/	.	.	.	.	/
Cc1ccccc1-c1nc(P(=O)(c2ccccc2)c2ccccc2)c(N2CCOCC2)o1	.	?	?	?	-67	.
CCOC(=O)C1(CCCc2ccccc2)CCN(C(=O)Cc2nonc2C)CC1	?	?	?	?	?	.
Cc1cc(NC(=O)CCC(=O)N(c2ccccc2)C(C(=O)NC2CCCC2)c2ccccc2C)no1 (stereo unspecified)	.	.	?	.	.	.
COC(=O)[C@]12CCCCC=C1N(Cc1ccc3c(c1)OCO3)C(=O)[C@H](CC(=O)NCCCCc1ccccc1)C2	/	/	?	?	-55	/
COc1ccc(-c2cc(C)nc(SCC(=O)c3cccc([N+](=O)[O-])c3)n2)cc1	.	21µM	.	.	.	.
CC(C)CNC(=O)Nc1ccc(F)c(Cl)c1	.	.	.	.	?	.
CCOCN(C(=O)CSc1nc2ccccc2[nH]1)c1c(C)cccc1CC	/	/	23µM	15µM	/	/
Cc1ccc(N=C2C(=O)Nc3ccccc32)c(C)c1	.	.	.	.	.	.
CC(C)(C)N(Cc1ccccc1)C(=O)COC(=O)c1ccc(N2CCCC2=O)cc1	/	?	16µM	?	.	/
CSCC[C@H](NC(=O)OC(C)(C)C)C(=O)N/N=C/c1cccc2nccnc12	.	.	?	?	.	.
SMILES	RORgamma inh	ELG1 DNA repair	DT40 TDP1 no CPT	DT40 TDP1 CPT	IL-1B inflam inh	Gal4-VP16 FLuc
Cc1ccc(-c2cc(C(=O)N3CCCc4ccccc43)c3ccccc3n2)cc1	.	?	23µM	?	.	.
COc1ccc(NC(=O)c2sc3nc(N4CCCC4)c4c(c3c2N)CC(C)(C)OC4)cc1	.	5.8µM	?	?	?	.
COc1ccc(-c2cnc(C(O)c3ccc(OC)c(F)c3)[nH]2)cc1 (stereo unspecified)	/	/	.	?	.	/
O=C(/C=C/c1ccccc1)Nc1cccc(C(=O)NCCc2ccccc2)c1	/	/	?	?	.	/
O=C(CN1C(=O)NC(c2ccccc2)(c2ccccc2)C1=O)NCc1cccs1	/	.	.	.	.	/
CC1(C(=O)NS(=O)(=O)c2ccccc2Cl)CCN1C(=O)COc1ccc(Cl)cc1 (stereo unspecified)	/	/	.	.	.	/
CCCN1CNc2c(c(=O)[nH]c(=O)n2CCc2ccc(OC)c(OC)c2)C1	/	/	.	.	/	/
CC(=O)N/N=C/c1ccccc1OCCOc1cccc(C)c1	.	?	?	?	.	.
Cc1c(CN(C)C(=O)C2CCC(=O)N(Cc3ccccc3F)C2)[nH]c2ccccc12 (stereo unspecified)	/	/	.	.	.	/
Cc1nc2c(C)cccc2cc1C(=O)N/N=C/c1cccnc1	.	.	6.51µM	5.17µM	-66.9	.
CC(C)N(C(=O)Cn1cc(SCC(=O)Nc2ccccc2F)c2ccccc21)C(C)C	/	/	13µM	?	/	/
Cc1csc2nc(O)c(C(=O)NC3CCCCC3)c(=O)n12	/	.	?	?	.	/
C=CCC(C)(O)c1ccsc1 (stereo unspecified)	.	/	/	/	/	.
CC1CCN(C2=NC(=O)/C(=C/c3cn(-c4ccccc4)nc3-c3cccc(S(=O)(=O)N(C)C)c3)S2)CC1	.	5.2µM	6.5µM	7.3µM	.	.
O=C(CSc1nccn1Cc1ccco1)Nc1ccc(OC(F)(F)F)cc1	/	/	.	?	/	/
CC(C)CN(C(=O)COC(=O)c1cc2ccccc2cc1O)c1c(N)n(Cc2ccccc2)c(=O)[nH]c1=O	/	/	?	?	-54.4	/
N=c1c2c3c(sc2nc2n1CCCCC2)CCCCC3	.	?	11.6µM	23.1µM	.	.
COC1CCC2(C)C(=CCC3C4CC(O)CC4(C)CCC32)C1 (stereo unspecified)	/	/	21µM	21µM	.	/
CC(C)CCNC(=O)c1cccc(C(=O)NCCC(C)C)c1	.	.	?	?	.	.
O=C(Nc1ccc(Nc2ccccc2)cc1)c1ccccc1F	.	?	?	?	-97	.
COc1ccc(OC)c(NC(=O)c2ccc3c(c2)c(C)c(C)n3Cc2ccc(F)cc2)c1	/	/	21µM	?	/	/
O=Nc1ccc(/C=C/c2ccnc3ccccc23)cc1	/	/	8.9µM	16µM	/	/
COc1ccc(OC)c(N(CC(=O)Nc2ccccc2F)S(=O)(=O)c2ccccc2)c1	/	/	.	.	.	/
CCn1c(Oc2cccc(Br)c2)nc2c1c(=O)n(C)c(=O)n2C	.	?	.	.	.	.
CCCN1Cc2cccc(C(N)=O)c2C1=O	.	?	?	8.2µM	.	.
COc1ccc(CCC(=O)NCCOc2ccccc2Cl)cc1	/	/	?	?	.	/
CN1CCN(c2ccc(CNC(=O)c3cccc4c(-c5ccc(F)c(F)c5)coc34)cc2)CC1	/	/	?	?	.	/

Screening data deposited in PubChem BioAssay by National Center for Advancing Translational Sciences (NCATS).
